# Some compounds were tested as several samples or in several runs, with calls that do not always agree. Active and inactive are the calls of the source. Rule for the calls: active = hit-call score of the fitted dose curve at least 0.9, where 1 is the maximum; inactive = score below 0.9.
# Target: human Peroxisome Proliferator-activated Receptor alpha (PPARa) Agonism, conducted at France lab site, PPARA (gene 5465) (UniProt Q07869)
# Assay: ERF_FR_NR_COA_hPPARA: Eurofins (ERF) Nuclear Receptor (NR) Functional Coactivator Assay for human Peroxisome Proliferator-activated Receptor alpha (PPARa) Agonism, conducted at France lab site
# Protocol: ERF_FR_NR_COA_hPPARA is a biochemical, single-readout assay that uses extracted gene-proteins in a cell-free assay. Measurements were taken 2 hours after chemical dosing in a 384-well plate. See PPARalpha Human NHR Functional Agonist Coactivator Assay, Cerep.ERF_FR_NR_COA_hPPARA is an assay component calculated from the ERF_FR_NR_COA_hPPARA assay. It is designed to measure FRET using a type of binding reporter as detected by fluorescence intensity of GW7647 with fluorimetry technology.Data from the assay component ERF_FR_NR_COA_hPPARA was analyzed at the assay endpoint, ERF_FR_NR_COA_hPPARA, in the positive analysis fitting direction relative to DMSO as the negative control and baseline of activity. Using a type of binding reporter, gain-of-signal activity can be used to understand changes in binding as they relate to gene PPARA. To generalize the intended target to other relatable targets, this assay endpoint is annotated to the nuclear receptor intended target family, where the subfamily is non-steroidal.
# Human cells are incubated for 3 hours at room temprature with GW7647 as control activator. Test Sample Requirements: Minimum for 1) Screen: 75 ul of 10 mM stock or 1 mg (pre-weighed) powder (assuming FW =<500 and purity 100%).
# human Peroxisome Proliferator-activated Receptor alpha (PPARa) Agonism, conducted at France lab site, PPARA (gene 5465), sequence (Q07869 whole entry, looked up): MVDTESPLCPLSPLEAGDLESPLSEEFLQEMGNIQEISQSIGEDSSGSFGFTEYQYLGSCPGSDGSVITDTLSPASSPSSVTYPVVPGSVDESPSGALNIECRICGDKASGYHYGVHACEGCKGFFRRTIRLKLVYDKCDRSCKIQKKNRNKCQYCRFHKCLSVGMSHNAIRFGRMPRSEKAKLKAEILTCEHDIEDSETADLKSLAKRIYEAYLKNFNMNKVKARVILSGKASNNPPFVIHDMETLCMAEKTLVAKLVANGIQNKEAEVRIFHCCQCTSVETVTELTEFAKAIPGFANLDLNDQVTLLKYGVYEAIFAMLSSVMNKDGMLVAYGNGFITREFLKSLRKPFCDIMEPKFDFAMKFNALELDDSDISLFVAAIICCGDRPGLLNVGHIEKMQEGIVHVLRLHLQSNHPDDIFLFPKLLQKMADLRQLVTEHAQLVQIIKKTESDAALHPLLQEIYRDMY
SMILES,outcome,AC50
O=S(=O)(O)C(F)(F)C(F)(F)C(F)(F)C(F)(F)C(F)(F)C(F)(F)C(F)(F)C(F)(F)F,inactive,
O=C(O)C(F)(F)OC(F)(F)C(F)(F)OC(F)(F)F,inactive,
O=C(O)CCC(F)(F)C(F)(F)C(F)(F)F,inactive,
O=C(O)C(F)(F)C(F)(F)C(F)(F)C(F)(F)C(F)(F)C(F)(F)C(F)(F)C(F)(F)Cl,inactive,
O=C(O)C(F)(F)C(F)(F)C(F)(F)C(F)(F)C(F)(F)C(F)(F)F,inactive,
O=C(CC(=O)C(F)(F)C(F)(F)C(F)(F)F)c1cccs1,inactive,
CC(C)(Oc1ccc(C(=O)c2ccc(Cl)cc2)cc1)C(=O)O,inactive,
O=C(O)C(F)(F)C(F)(F)C(F)(F)C(F)(F)C(F)(F)C(F)(F)C(F)(F)F,inactive,3.17 µM (active)
O=C(Cl)C(F)(F)C(F)(F)C(F)(F)C(F)(F)C(F)(F)C(F)(F)F,inactive,
O=S(=O)(O)C(F)(F)C(F)(F)C(F)(F)C(F)(F)C(F)(F)C(F)(F)F,inactive,
O=C(O)C(F)(F)C(F)(F)C(F)(F)C(F)(F)C(F)(F)C(F)(F)C(F)F,inactive,
CN(CCOc1ccc(CC2SC(=O)NC2=O)cc1)c1ccccn1 (stereo not drawn),inactive,

# Source: PubChem BioAssay AID2284367 (EPA ToxCast)
